Test results published in the supplement of paper PMC8975748.
Counter-ions that a name gives are not always drawn.

These compounds were tested on Saccharomyces cerevisiae BY4741 SeMeCo community (assay: z-score of subpopulation abundance vs DMSO median, subpopulation auxotrophic for LUM; higher = larger share of this subpopulation than in DMSO controls). Settings: 10 µM; 24 h; SM minimal medium; subpopulation (auxotrophy): LUM.
Method: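 Fluorescent four-plasmid SeMeCo (self-establishing metabolically cooperating S. cerevisiae BY4741 community; plasmids pH-mRuby2, pL-mWasabi, pU-eCFP, pM-TagRFP657) was grown 24 h in minimal SM medium with each Selleck FDA-approved drug at 10 µM in 384-well plates. Cells were fixed and imaged by high-content confocal microscopy. For each auxotrophic subpopulation (and the prototroph), a z-score gives the deviation from the DMSO vehicle-control population median.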

Row | Compound | z-score of subpopulation abundance
1 | Nc1ccc(C(=O)O)c(O)c1 [4-Aminosalicylic acid] | -1.15
2 | Cc1ccsc1/C=C/C1=NCCCN1C [Morantel tartrate] | -0.24
3 | CC(C)[N+](C)(CCOC(=O)C1c2ccccc2Oc2ccccc21)C(C)C [Propantheline bromide] | -1.5
4 | CCCCOc1ccc(CC(=O)NO)cc1 [Bufexamac] | -0.9
5 | CC[C@H](c1ccc(O)cc1)[C@@H](CC)c1ccc(O)cc1 [Hexestrol] | -1.39
6 | Fc1ccc([C@@H]2CCNC[C@H]2COc2ccc3c(c2)OCO3)cc1 [Paroxetine mesylate] | -0.39
7 | OCCN1CCN(CCCN2c3ccccc3Sc3ccc(C(F)(F)F)cc32)CC1 [Fluphenazine dihydrochloride] | 0.9
8 | CSc1nc2cc(Cl)c(Oc3cccc(Cl)c3Cl)cc2[nH]1 [Triclabendazole] | 1.09
9 | C[C@@H](NCCCc1cccc(C(F)(F)F)c1)c1cccc2ccccc12 [Cinacalcet HCl] | 2.57
10 | O=C1CN2Cc3c(ccc(Cl)c3Cl)N=C2N1 [Anagrelide HCl] | -0.58
11 | CNCCCN1c2ccccc2CCc2ccccc21 [Desipramine Hydrochloride] | -0.63
12 | CNCCC(Oc1ccc(C(F)(F)F)cc1)c1ccccc1 (stereo not given) [Fluoxetine HCl] | 0.21
13 | COCCOC(=O)C1=C(C)NC(C)=C(C(=O)OC(C)C)C1c1cccc([N+](=O)[O-])c1 (stereo not given) [Nimodipine] | 0.35
14 | C#CCN(C)Cc1ccccc1 [Pargyline hydrochloride] | 0.15
15 | CC[C@H]1OC(=O)[C@H](C)[C@@H](O[C@H]2C[C@@](C)(OC)[C@@H](O)[C@H](C)O2)[C@H](C)[C@@H](O[C@@H]2O[C@H](C)C[C@H](N(C)C)[C@H]2O)[C@](C)(O)C[C@@H](C)C(=O)[C@H](C)[C@@H](O)[C@]1(C)O [Erythromycin thiocyanate] | -0.09
16 | CN(C)[C@@H]1C(=O)C(C(N)=O)=C(O)[C@@]2(O)C(=O)C3=C(O)c4c(O)ccc(Cl)c4[C@@H](O)[C@H]3C[C@@H]12 [Demeclocycline HCl] | -0.57
17 | Nc1ccc(S(N)(=O)=O)cc1 [Sulfanilamide] | -0.2
18 | CCCC(=O)OCOC(=O)C1=C(C)NC(C)=C(C(=O)OC)C1c1cccc(Cl)c1Cl (stereo not given) [Clevidipine Butyrate] | -4.1
19 | CC#C[C@]1(O)CC[C@H]2[C@@H]3CCC4=CC(=O)CCC4=C3[C@@H](c3ccc(N(C)C)cc3)C[C@@]21C [Mifepristone] | 0.67
20 | COC(=O)Nc1nc2cc(C(=O)c3ccc(F)cc3)ccc2[nH]1 [Flubendazole] | 0.68

Row | Compound | z-score of subpopulation abundance
21 | Nc1c2c(nc3ccccc13)CCCC2 [Tacrine hydrochloride hydrate] | 0.71
22 | CCOC(=O)c1ccc(N)cc1 [Benzocaine] | -0.29
23 | c1ccc(C2CN3CCSC3=N2)cc1 (stereo not given) [Tetramisole HCl] | 0.46
24 | O=C1CCc2ccc(OCCCCN3CCN(c4cccc(Cl)c4Cl)CC3)cc2N1 [Aripiprazole] | 1.32
25 | Clc1ccc(COC(Cn2ccnc2)c2ccc(Cl)cc2Cl)c(Cl)c1 (stereo not given) [Miconazole] | 0.67
26 | CC(=O)N[C@H]1[C@H]([C@H](O)[C@H](O)CO)OC(C(=O)O)=C[C@@H]1NC(=N)N [Zanamivir] | 0.82
27 | C=CCN1CCCC1CNC(=O)c1cc2nn[nH]c2cc1OC (stereo not given) [Alizapride HCl] | 0.44
28 | CC[C@H]1OC(=O)[C@H](C)[C@@H](O[C@H]2C[C@@](C)(OC)[C@@H](O)[C@H](C)O2)[C@H](C)[C@@H](O[C@@H]2O[C@H](C)C[C@H](N(C)C)[C@H]2O)[C@](C)(O)C[C@@H](C)C(=O)[C@H](C)[C@@H](O)[C@]1(C)O [Erythromycin] | 1.19
29 | O=C(O)c1cc(O)c2c(c1)[C@H]([C@H]1c3cc(C(=O)O)cc(O)c3C(=O)c3c(O[C@@H]4O[C@H](CO)[C@@H](O)[C@H](O)[C@H]4O)cccc31)c1cccc(O[C@@H]3O[C@H](CO)[C@@H](O)[C@H](O)[C@H]3O)c1C2=O [Sennoside A] | -0.81
30 | O=C(Cn1cnnn1)N[C@@H]1C(=O)N2C(C(=O)O)=C(CSc3nncs3)CS[C@H]12 [Ceftezole] | 0.28
31 | Nc1ccc(S(=O)(=O)c2ccc(N)cc2)cc1 [Dapson] | 0.92
32 | Clc1ccc(CCC(Cn2ccnc2)Sc2c(Cl)cccc2Cl)cc1 (stereo not given) [Butoconazole] | 3.75
33 | CO/N=C(\C(=O)N[C@@H]1C(=O)N2C(C(=O)O)=C(CSC(=O)c3ccco3)CS[C@H]12)c1csc(N)n1 [Ceftiofur HCl] | -0.05
34 | O=C(CCCN1CC=C(n2c(=O)[nH]c3ccccc32)CC1)c1ccc(F)cc1 [Droperidol] | 0.57
35 | C[C@]1(COc2ccc(N3CCC(Oc4ccc(OC(F)(F)F)cc4)CC3)cc2)Cn2cc([N+](=O)[O-])nc2O1 [Delamanid] | 0.42
36 | COc1ccc2c(c1)c(CC(=O)O)c(C)n2C(=O)c1ccc(Cl)cc1 [Indomethacin] | 0.47
37 | CCN(CC)CCNC(=O)c1cc(Cl)c(N)cc1OC [Metoclopramide HCl] | -0.48
38 | C#CCN[C@@H]1CCc2ccccc21 [Rasagiline Mesylate] | 0.19
39 | CCN(CC)C(=O)[C@@]1(c2ccccc2)C[C@H]1CN [Levomilnacipran Hydrochloride] | -0.59
40 | O=C1CCc2cc(OCCCCc3nnnn3C3CCCCC3)ccc2N1 [Cilostazol] | -0.52
